# Positions count from the first letter of the chain named.
# Legend:
# Assay in all cases: PBM; 200 nM protein, PBS
# Conditions in all cases: dsDNA, one strand shown
# [1] = target: PRRX1 (Homo sapiens, UniProt P54821 80-166, F113S)
# [2] = target: T1, NKX2-6 (Homo sapiens, UniProt A6NCS4 118-204, R150C)
# T1 sequence: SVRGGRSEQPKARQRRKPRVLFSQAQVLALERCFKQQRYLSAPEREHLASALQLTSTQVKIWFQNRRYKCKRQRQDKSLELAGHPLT
# [3] = target: PRRX1 (Homo sapiens, UniProt P54821 80-166)
# [4] = target: MSX2 (Homo sapiens, UniProt P35548 130-214, R199I)
# [5] = target: ALX1 (Homo sapiens, UniProt Q15699 118-204, L144R)
# [6] = target: MSX2 (Homo sapiens, UniProt P35548 130-214)
# [7] = target: HESX1 (Homo sapiens, UniProt Q9UBX0 95-180, R109Q)
# [8] = target: ALX3 (Homo sapiens, UniProt O95076 139-225, L168V)
# [9] = target: MSX2 (Homo sapiens, UniProt P35548 130-214, F161Y)
# [10] = target: HESX1 (Homo sapiens, UniProt Q9UBX0 95-180, F115L)
# [11] = target: T2, NKX2-6 (Homo sapiens, UniProt A6NCS4 118-204)
# T2 sequence: T1 sequence with C33R
# [12] = target: T3, NKX2-6 (Homo sapiens, UniProt A6NCS4 118-204, F151L)
# T3 sequence: T1 sequence with C33R, F34L
# [13] = target: ALX1 (Homo sapiens, UniProt Q15699 118-204, L144V)
# [14] = target: ALX3 (Homo sapiens, UniProt O95076 139-225, N203Q)
# [15] = target: ALX3 (Homo sapiens, UniProt O95076 139-225)
# [16] = target: ALX3 (Homo sapiens, UniProt O95076 139-225, L168Q)
# [17] = target: ALX1 (Homo sapiens, UniProt Q15699 118-204)
# [18] = target: ALX3 (Homo sapiens, UniProt O95076 139-225, N203S)
# [19] = target: HOXB6 (Homo sapiens, UniProt P17509 132-218, K202E)
# [20] = target: HOXB6 (Homo sapiens, UniProt P17509 132-218)
# [21] = target: CRX (Homo sapiens, UniProt O43186 26-111, R41L)
# [22] = target: PITX2 (Homo sapiens, UniProt Q99697 72-157)
# [23] = target: SHOX (Homo sapiens, UniProt O15266 103-189, R173C)
# [24] = target: VAX1 (Homo sapiens, UniProt Q5SQQ9 86-172)
# [25] = target: VAX1 (Homo sapiens, UniProt Q5SQQ9 86-172, T142I)
# [26] = target: VAX1 (Homo sapiens, UniProt Q5SQQ9 86-172, K157R)
# Chain of VAX1 (Homo sapiens, UniProt Q5SQQ9 86-172, K157R) (Q5SQQ9 86-172 K157R): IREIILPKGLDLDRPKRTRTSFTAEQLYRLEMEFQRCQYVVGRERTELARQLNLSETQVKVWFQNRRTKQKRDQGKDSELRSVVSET
# Chain of PRRX1 (Homo sapiens, UniProt P54821 80-166) (P54821 80-166): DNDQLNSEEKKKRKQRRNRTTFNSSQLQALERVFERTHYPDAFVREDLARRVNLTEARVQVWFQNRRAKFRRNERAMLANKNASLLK
# Chain of HOXB6 (Homo sapiens, UniProt P17509 132-218, K202E) (P17509 132-218 K202E): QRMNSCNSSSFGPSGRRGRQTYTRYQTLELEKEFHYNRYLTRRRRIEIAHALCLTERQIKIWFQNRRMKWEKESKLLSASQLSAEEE
# Chain of PRRX1 (Homo sapiens, UniProt P54821 80-166, F113S) (P54821 80-166 F113S): as the sequence (P54821 80-166) above, with F34S counted along it
# Chain of VAX1 (Homo sapiens, UniProt Q5SQQ9 86-172) (Q5SQQ9 86-172): as the sequence (Q5SQQ9 86-172 K157R) above, with R72K counted along it
# Chain of HOXB6 (Homo sapiens, UniProt P17509 132-218) (P17509 132-218): as the sequence (P17509 132-218 K202E) above, with E71K counted along it
# Chain of ALX3 (Homo sapiens, UniProt O95076 139-225, L168V) (O95076 139-225 L168V): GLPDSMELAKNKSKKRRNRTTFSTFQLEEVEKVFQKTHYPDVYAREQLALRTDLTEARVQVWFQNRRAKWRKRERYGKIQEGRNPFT
# Chain of HESX1 (Homo sapiens, UniProt Q9UBX0 95-180, F115L) (Q9UBX0 95-180 F115L): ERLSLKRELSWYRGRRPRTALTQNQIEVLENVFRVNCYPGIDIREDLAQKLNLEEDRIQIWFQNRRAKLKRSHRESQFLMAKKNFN
# Chain of ALX1 (Homo sapiens, UniProt Q15699 118-204, L144R) (Q15699 118-204 L144R): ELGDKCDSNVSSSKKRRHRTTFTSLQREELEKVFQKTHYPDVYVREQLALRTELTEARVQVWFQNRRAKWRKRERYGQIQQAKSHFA
# Chain of SHOX (O15266 103-189 R173C): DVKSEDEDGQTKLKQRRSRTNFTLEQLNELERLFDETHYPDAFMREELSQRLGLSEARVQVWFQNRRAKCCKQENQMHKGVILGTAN
# Chain of ALX3 (Homo sapiens, UniProt O95076 139-225, N203S) (O95076 139-225 N203S): as the sequence (O95076 139-225 L168V) above, with V30L, N65S counted along it
# Chain of MSX2 (Homo sapiens, UniProt P35548 130-214, R199I) (P35548 130-214 R199I): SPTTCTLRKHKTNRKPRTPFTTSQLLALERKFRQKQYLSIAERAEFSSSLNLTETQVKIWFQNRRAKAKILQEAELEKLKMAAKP
# Chain of MSX2 (Homo sapiens, UniProt P35548 130-214, F161Y) (P35548 130-214 F161Y): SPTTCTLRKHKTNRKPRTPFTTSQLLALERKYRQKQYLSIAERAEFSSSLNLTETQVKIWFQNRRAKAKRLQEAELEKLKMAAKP
# Chain of ALX3 (Homo sapiens, UniProt O95076 139-225, N203Q) (O95076 139-225 N203Q): as the sequence (O95076 139-225 L168V) above, with V30L, N65Q counted along it
# Chain of CRX (O43186 26-111 R41L): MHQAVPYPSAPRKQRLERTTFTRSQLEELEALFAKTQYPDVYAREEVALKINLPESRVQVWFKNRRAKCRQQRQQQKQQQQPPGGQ
# Chain of ALX3 (Homo sapiens, UniProt O95076 139-225) (O95076 139-225): as the sequence (O95076 139-225 L168V) above, with V30L counted along it
# Chain of ALX1 (Homo sapiens, UniProt Q15699 118-204) (Q15699 118-204): as the sequence (Q15699 118-204 L144R) above, with R27L counted along it
# Chain of VAX1 (Homo sapiens, UniProt Q5SQQ9 86-172, T142I) (Q5SQQ9 86-172 T142I): as the sequence (Q5SQQ9 86-172 K157R) above, with T57I, R72K counted along it
# Chain of HESX1 (Homo sapiens, UniProt Q9UBX0 95-180, R109Q) (Q9UBX0 95-180 R109Q): as the sequence (Q9UBX0 95-180 F115L) above, with R15Q, L21F counted along it
# Chain of ALX3 (Homo sapiens, UniProt O95076 139-225, L168Q) (O95076 139-225 L168Q): as the sequence (O95076 139-225 L168V) above, with V30Q counted along it
# Chain of ALX1 (Homo sapiens, UniProt Q15699 118-204, L144V) (Q15699 118-204 L144V): as the sequence (Q15699 118-204 L144R) above, with R27V counted along it
# Chain of MSX2 (Homo sapiens, UniProt P35548 130-214) (P35548 130-214): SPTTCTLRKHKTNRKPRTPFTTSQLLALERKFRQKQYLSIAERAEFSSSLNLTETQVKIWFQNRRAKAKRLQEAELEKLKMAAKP
sequence,measurement,setting,value
GTCCCCCA,binding signal,[1],"9.39 upbm affinity estimate (log intensity, higher = more binding, comparable within an allelic series)"
same,binding signal,[2],"9.42 upbm affinity estimate (log intensity, higher = more binding, comparable within an allelic series)"
same,binding signal,[3],"9.22 upbm affinity estimate (log intensity, higher = more binding, comparable within an allelic series)"
AATTATTG,binding signal,[1],"11.1 upbm affinity estimate (log intensity, higher = more binding, comparable within an allelic series)"
same,binding signal,[4],"12.3 upbm affinity estimate (log intensity, higher = more binding, comparable within an allelic series)"
same,binding signal,[5],"11.1 upbm affinity estimate (log intensity, higher = more binding, comparable within an allelic series)"
same,binding signal,[6],"13.4 upbm affinity estimate (log intensity, higher = more binding, comparable within an allelic series)"
same,binding signal,[7],"8.57 upbm affinity estimate (log intensity, higher = more binding, comparable within an allelic series)"
same,binding signal,[8],"9.77 upbm affinity estimate (log intensity, higher = more binding, comparable within an allelic series)"
same,binding signal,[9],"13.1 upbm affinity estimate (log intensity, higher = more binding, comparable within an allelic series)"
same,binding signal,[10],"8.02 upbm affinity estimate (log intensity, higher = more binding, comparable within an allelic series)"
CCAACACC,binding signal,[1],"9.31 upbm affinity estimate (log intensity, higher = more binding, comparable within an allelic series)"
same,binding signal,[3],"8.85 upbm affinity estimate (log intensity, higher = more binding, comparable within an allelic series)"
ACTTTAAG,binding signal,[1],"10.1 upbm affinity estimate (log intensity, higher = more binding, comparable within an allelic series)"
same,binding signal,[11],"12.5 upbm affinity estimate (log intensity, higher = more binding, comparable within an allelic series)"
same,binding signal,[12],"10.3 upbm affinity estimate (log intensity, higher = more binding, comparable within an allelic series)"
same,binding signal,[3],"10.8 upbm affinity estimate (log intensity, higher = more binding, comparable within an allelic series)"
ACCGAGGG,binding signal,[1],"8.94 upbm affinity estimate (log intensity, higher = more binding, comparable within an allelic series)"
same,binding signal,[13],"6.46 upbm affinity estimate (log intensity, higher = more binding, comparable within an allelic series)"
same,binding signal,[14],"7.64 upbm affinity estimate (log intensity, higher = more binding, comparable within an allelic series)"
same,binding signal,[5],"6.47 upbm affinity estimate (log intensity, higher = more binding, comparable within an allelic series)"
same,binding signal,[15],"7.78 upbm affinity estimate (log intensity, higher = more binding, comparable within an allelic series)"
same,binding signal,[16],"7.65 upbm affinity estimate (log intensity, higher = more binding, comparable within an allelic series)"
same,binding signal,[8],"7.64 upbm affinity estimate (log intensity, higher = more binding, comparable within an allelic series)"
same,binding signal,[17],"6.38 upbm affinity estimate (log intensity, higher = more binding, comparable within an allelic series)"
same,binding signal,[18],"7.63 upbm affinity estimate (log intensity, higher = more binding, comparable within an allelic series)"
same,binding signal,[3],"9.32 upbm affinity estimate (log intensity, higher = more binding, comparable within an allelic series)"
AGACGAGC,binding signal,[1],"9.44 upbm affinity estimate (log intensity, higher = more binding, comparable within an allelic series)"
same,binding signal,[11],"9.38 upbm affinity estimate (log intensity, higher = more binding, comparable within an allelic series)"
same,binding signal,[12],"9.3 upbm affinity estimate (log intensity, higher = more binding, comparable within an allelic series)"
same,binding signal,[3],"9.6 upbm affinity estimate (log intensity, higher = more binding, comparable within an allelic series)"
GCCGGACC,binding signal,[1],"9.13 upbm affinity estimate (log intensity, higher = more binding, comparable within an allelic series)"
same,binding signal,[19],"8.9 upbm affinity estimate (log intensity, higher = more binding, comparable within an allelic series)"
same,binding signal,[3],"9.39 upbm affinity estimate (log intensity, higher = more binding, comparable within an allelic series)"
same,binding signal,[20],"8.93 upbm affinity estimate (log intensity, higher = more binding, comparable within an allelic series)"
AGATCAAT,binding signal,[1],"10.1 upbm affinity estimate (log intensity, higher = more binding, comparable within an allelic series)"
same,binding signal,[3],"11.6 upbm affinity estimate (log intensity, higher = more binding, comparable within an allelic series)"
CACGTGGC,binding signal,[1],"9.17 upbm affinity estimate (log intensity, higher = more binding, comparable within an allelic series)"
same,binding signal,[2],"9.61 upbm affinity estimate (log intensity, higher = more binding, comparable within an allelic series)"
same,binding signal,[3],"9.4 upbm affinity estimate (log intensity, higher = more binding, comparable within an allelic series)"
CTATAATC,binding signal,[1],"10.5 upbm affinity estimate (log intensity, higher = more binding, comparable within an allelic series)"
same,binding signal,[21],"12.5 upbm affinity estimate (log intensity, higher = more binding, comparable within an allelic series)"
same,binding signal,[3],"12.5 upbm affinity estimate (log intensity, higher = more binding, comparable within an allelic series)"
CGGAACCG,binding signal,[1],"9.35 upbm affinity estimate (log intensity, higher = more binding, comparable within an allelic series)"
same,binding signal,[22],"7.68 upbm affinity estimate (log intensity, higher = more binding, comparable within an allelic series)"
same,binding signal,[3],"9.26 upbm affinity estimate (log intensity, higher = more binding, comparable within an allelic series)"
GTCCCCAC,binding signal,[1],"9.29 upbm affinity estimate (log intensity, higher = more binding, comparable within an allelic series)"
same,binding signal,[19],"9.01 upbm affinity estimate (log intensity, higher = more binding, comparable within an allelic series)"
same,binding signal,[3],"9.35 upbm affinity estimate (log intensity, higher = more binding, comparable within an allelic series)"
same,binding signal,[20],"9.13 upbm affinity estimate (log intensity, higher = more binding, comparable within an allelic series)"
AATTATGC,binding signal,[1],"11.1 upbm affinity estimate (log intensity, higher = more binding, comparable within an allelic series)"
same,binding signal,[23],"9.27 upbm affinity estimate (log intensity, higher = more binding, comparable within an allelic series)"
AATCATGT,binding signal,[1],"10.4 upbm affinity estimate (log intensity, higher = more binding, comparable within an allelic series)"
same,binding signal,[3],"12.2 upbm affinity estimate (log intensity, higher = more binding, comparable within an allelic series)"
CCGTGTCC,binding signal,[1],"9.3 upbm affinity estimate (log intensity, higher = more binding, comparable within an allelic series)"
same,binding signal,[24],"6.98 upbm affinity estimate (log intensity, higher = more binding, comparable within an allelic series)"
same,binding signal,[25],"7.18 upbm affinity estimate (log intensity, higher = more binding, comparable within an allelic series)"
same,binding signal,[3],"9.13 upbm affinity estimate (log intensity, higher = more binding, comparable within an allelic series)"
same,binding signal,[26],"6.99 upbm affinity estimate (log intensity, higher = more binding, comparable within an allelic series)"
AGTGGTAA,binding signal,[1],"10 upbm affinity estimate (log intensity, higher = more binding, comparable within an allelic series)"
same,binding signal,[24],"9.41 upbm affinity estimate (log intensity, higher = more binding, comparable within an allelic series)"
same,binding signal,[3],"11.2 upbm affinity estimate (log intensity, higher = more binding, comparable within an allelic series)"
AAATAATT,binding signal,[1],"11.1 upbm affinity estimate (log intensity, higher = more binding, comparable within an allelic series)"
same,binding signal,[19],"9.97 upbm affinity estimate (log intensity, higher = more binding, comparable within an allelic series)"
same,binding signal,[10],"7.74 upbm affinity estimate (log intensity, higher = more binding, comparable within an allelic series)"

# Source: paper PMC11006913
